Measured values published in PubChem BioAssay (NCI).
Compounds without any hit were thinned out: in the full panel of roughly 79,000, 15% have a hit. Values without a mark were called inactive. Calls of active or inactive are those of the source. Rule as the data show it: active = growth inhibition above about 70%; inactive = the rest.

Experiment: NCI Yeast Anticancer Drug Screen. Data for the mlh1 rad18 strain (AID 175)
Details: S. cerevisiae mlh1 rad18 strain growth inhibition; at 50.0 µM; hits give high values
In short: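 Growth inhibition of the yeast strain was measured after compound exposure and expressed relative to vehicle-treated controls. The strain carries defined defects in DNA damage repair.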
`COc1ccc2c3c1OC1C(O)C=CC4C(C2)N(N=O)CCC341` (centres undefined) gave a growth inhibition of 21.7%. `CCN(CC)C1CCCCC1` gave a growth inhibition of 11.2%. With `COc1ccc2c(c1OC(C)=O)-c1cc(OC(C)=O)cc3c1C(C2)NCC3` (centres undefined) the growth inhibition was 4.4%. Compound `CC1(C)N=C(N)N=C(N)N1c1ccc(OCCOc2ccc(S(=O)(=O)F)cc2)cc1` has a growth inhibition of -18.4%. Work on `C[N+](C)(Cc1ccc([N+](=O)[O-])cc1)c1ccc(N(CCCl)CCCl)cc1` yielded a growth inhibition of 10.8%. `[Cl][Pt]([Cl])[Cl].[NH-]C1CN2CCC1CC2` (centres undefined) gave a growth inhibition of -7.55%. In the case of `[CH3][Sn]([CH3])([Br])[CH2]CCCBr`, the growth inhibition is reported as 99.3% (active). For `CCCCCCCCCCCCCCCCP(=O)(O)OP(=O)(O)OCC1OC(n2cnc3c(N)ncnc32)C(O)C1O` (centres undefined), the growth inhibition was 80.3% (active). In the case of `CCCOP(=O)(OCCC)C(=O)Nc1ccc(Br)cc1`, the growth inhibition is reported as -9.5%. For `[Cl][Pt][Cl].c1ccc([PH+](c2ccccc2)c2ccccc2)cc1.c1ccc([PH+](c2ccccc2)c2ccccc2)cc1`, the growth inhibition was -16.9%. In the case of `CN(C)c1ccc(C=O)cc1.[C-]#[O+].[C-]#[O+].[C-]#[O+].[Cr]`, the growth inhibition is reported as -38.9%. `CN(C)c1ccc([N+](=O)[O-])c([N+](=O)[O-])c1` showed a growth inhibition of -3.05%. `CC1(C)CN=C(Nc2ccc(Cl)cc2)S1` showed a growth inhibition of -31.2%. With `N[C@@H](Cc1ccc2oc3cc(=O)c4ccccc4c-3nc2c1)C(=O)O` the growth inhibition was 35%. With `CC1=CC(=O)C2=C(C)C[C@H](O)[C@@H]3[C@H](OC(=O)[C@H]3C)[C@@H]12` the growth inhibition was 8.85%. `CCOP(=O)(OCC)C(O)c1ccc(Cl)cc1` (centres undefined) gave a growth inhibition of -11.3%. Compound `c1ccc(N=Nc2ccccc2)cc1` has a growth inhibition of 24.6%. For `CNC(=O)N1CN(c2ccccc2)C2(CCN(CCCC3(c4ccc(F)cc4)OCCO3)CC2)C1=O`, the growth inhibition was 1.05%. `O=C1C(=C([O-])c2ccccc2)C(=O)c2ccccc21.O=C1C(=C([O-])c2ccccc2)C(=O)c2ccccc21.[Fe+2]` showed a growth inhibition of 15.8%. Work on `C[C@]12CCC(=O)C=C1CC[C@@H]1[C@@H]2CC[C@]2(C)C(=O)[C@H](n3ccnc3)C[C@@H]12` yielded a growth inhibition of 5.65%. In the case of `Cc1cc(C(C)(C)C)ccc1O`, the growth inhibition is reported as 22%. Work on `[NH-]C(CCC(N)=O)C(=O)O.[NH-]C(CCC(N)=O)C(=O)O.[Pd+2]` (centres undefined) yielded a growth inhibition of -8.1%. In the case of `CC1C(C)(C)P(=O)(Oc2ccc3ccccc3c2)C1(C)C` (centres undefined), the growth inhibition is reported as 56.6%. Work on `c1ccc(-c2ccc[n+](CC[n+]3cccc(-c4ccccn4)c3)c2)nc1` yielded a growth inhibition of 8.45%. With `O=C(O)C(O)CO.[Pb]` (centres undefined) the growth inhibition was 9.85%. Work on `Cc1ccc(S(N)(=O)=O)cc1` (tested in a mixture with another compound) yielded a growth inhibition of 13%. For `Cc1ccc2nc(CCl)[nH]c2c1`, the growth inhibition was 58.7%. For `CCCCS(=O)(=O)C(c1ccccc1)c1ccccc1`, the growth inhibition was 96.4% (active). Compound `CCOP(=O)(OCC)/C(C#N)=C/C=C/c1ccco1` has a growth inhibition of 1.8%. For `OC1(C#[C][Hg][C]#CC2(O)CCCCC2)CCCCC1`, the growth inhibition was 95.4% (active). `CCOc1cc(CCNC)c2c(ccc3ccc(OC)c(O)c32)c1OC` showed a growth inhibition of -36.8%. For `Oc1cc(Cl)ccc1Cl`, the growth inhibition was 98.8% (active). In the case of `C[C@]12CC[C@H]3[C@@H](CCC4=C(Br)C(=O)CC[C@@H]43)[C@@H]1CC[C@@H]2O`, the growth inhibition is reported as 19.1%. Work on `COc1cc(C=Nc2ccc(C(=O)O)c(O)c2)ccc1N(CCCl)CCCl` yielded a growth inhibition of 48.8%. For `Cc1cc2oc(=O)c3c(c2c(O)c1CN1CCOCC1)CCCC3`, the growth inhibition was 15.8%. Work on `CC1=C(C)C(=O)O[C@@H]([C@](C)(O)[C@]2(O)CC[C@@]3(O)[C@@H]4C[C@H]5O[C@]56[C@@H](O)C=CC(=O)[C@]6(C)[C@H]4CC[C@]23C)C1` yielded a growth inhibition of 12.8%. `CC(C)/C=C/C1(C(C)C)C(=O)NC(=O)NC1=O` gave a growth inhibition of 3.1%. For `COC(=O)C(Cl)Cl`, the growth inhibition was 14.1%. Compound `NC(=O)c1cc(N(CCCl)CCCl)c([N+](=O)[O-])cc1[N+](=O)[O-]` has a growth inhibition of 5.5%.
